Consider 27 molecules from publication PMC12136788.

Numbering of substitutions follows the chain as printed. Whole data set: some 5,800 sequences, median “enrichment r” near 0.68, cut for the highest 2% near 11. The sample as a whole holds a higher share of the highest values than the screen did.

B1: ENSG00000198589:be:win_8001|CDS|ENSG00000198589|bound_else_gene|NA|bound_elsewhere_windowed (ssRNA)
RNA: GGGAGUUCUACAGUCCGACGAUCUGGAGAUAACCCAGGCAGUGAGACUGCUGCUCCUCGGGCCAUUUUGACCGGCCAUGACUAUGAGGUCACAUGUGCUGCGGUGUGUGCGGAGCUAGGCCUGGUGUUGAGUGGUUCACAAGACAACAGAGGAUUGAGCAUCA
B2: chr2:231108229:231108516:-|three_prime_utr|ENSG00000135914|control|control|control (ssRNA)
RNA: GGGAGUUCUACAGUCCGACGAUCAAGAAUAUCUAAUUUUCCUAAUUUGGACAAGAUUAUUCCAUGAGGAAAAUAAUUUUAUAUAGCUACAAAUGAAAACAAUCCAGCACUCUGGUUAAAUUUUAAGGUAUUCGAAUGAAAUAACAACAGAGGAUUGAGCAUCA
B3: chr5:113594843:113594944:+|3pUTR|ENSG00000047188|msi1|FALSE|bound_elsewhere (ssRNA)
RNA: GGGAGUUCUACAGUCCGACGAUCCAACAUAAAAUCUUGAGAACCUUCUACUUUCUCUGGGAAAGCAUUAUAUAGUGGUGCAUUAGUUUAGAAAGUCAGCUAUGAUUUUGCCUAUAGUUCUAGUUAUUAGCUUUGGGGUUUUCUCAACAGAGGAUUGAGCAUCA
B4: chr3:49657245:49657349:+|CDS|ENSG00000164061|unk|total|mutant (ssRNA)
RNA: GGGAGUUCUACAGUCCGACGAUCCAGCCGCCGUGGCAUCAAGAAGCGGCACUCCAUGCCACGCCUGCGGGAUGCCUGUGAGCCCGAGUCUGGGACUGAGCCCUGUGUGGUCAGGAGGAUUGCCGACAGCAGCGUGCAGACAGACAACAGAGGAUUGAGCAUCA
B5: chr1:193014253:193014354:-|3pUTR|ENSG00000116750|unk|total|mutant (ssRNA)
RNA: GGGAGUUCUACAGUCCGACGAUCUUAACCGGUAUAAGGAUUUUUCUUAUUAAUCUAAUAAAAUUCCUUAACCGGAAUUUCCACCGCUUAAGAGUGGUUUAUUUUAUCUGCAUCUUCUUUGGUGAUUGCAAAUCCCUUGUGAUACAACAGAGGAUUGAGCAUCA
B6: chr1:45660322:45660423:-|5pUTR|ENSG00000159592|unk|FALSE|unique (ssRNA)
RNA: GGGAGUUCUACAGUCCGACGAUCUCCCCUUCCCCCCUUCCCCUUUUCCCCUUUCCCCUUUUGGAAACGUGUCAGGAACCAAAUAGUUUAAGAUGAGCAGUUGAGGGGACUGAGAGAGUGAUCGACACAGAACCUGGCUUCUUCCAACAGAGGAUUGAGCAUCA
B7: ENSG00000070961:be:win_3901|3pUTR|ENSG00000070961|bound_else_gene|NA|bound_elsewhere_windowed (ssRNA)
RNA: GGGAGUUCUACAGUCCGACGAUCAAGUGACCUGUGGAUCAUCAGUAGUACCCAAGCAUGGUCCUGAACAGUGUAUUAGCAGAGCUUUAGUUUAUCUCAGUCCUGGAUGGGAGAGAGAGGGAGGAGUAAAACUGGGCAAGACAACAACAGAGGAUUGAGCAUCA
B8: chr11:95167508:95167609:-|3pUTR|ENSG00000149212|unk|FALSE|unique (ssRNA)
RNA: GGGAGUUCUACAGUCCGACGAUCAAUAAUGGAGACUGAAUGAGGCGGUUUGUAUUAAAUUAUAUGCCAUGAAGUGUUCAUUUUAGCUUUAACCUAAUUAUGACUGUACCACCAUGAAGUACAGAAUGAAAAAUUAUAUAUAUGCAACAGAGGAUUGAGCAUCA
B9: chr8:80500255:80500365:+|CDS|ENSG00000205189|unk|FALSE|unique (ssRNA)
RNA: GGGAGUUCUACAGUCCGACGAUCGAAAAACCAAACUACAAAAAGAUUUAUUUAUAAUAUUCCACCUAAUAAUGAAACGAAUUUAGAAGAUUGCUCAGUAAUGCAGCCACCUGUUGCCUAUCCAGAAGAAAAUACACUACUCAUCAACAGAGGAUUGAGCAUCA
B10: chr8:30843048:30843149:-|CDS|ENSG00000133863|unk|FALSE|unique (ssRNA)
RNA: GGGAGUUCUACAGUCCGACGAUCGGAUACUAUAAUUGCUUCCAGAAAGUCAGAUCAUCCAAUAAACGAAGCAACAAUUAGCAUAGAAAAUUCUAAAUUUAACAGUAAUUUGCUUGCACACCCAGAUAUUUGUUGUAUUAGUGACAACAGAGGAUUGAGCAUCA
B11: ENSG00000136451:be:win_3801|3pUTR|ENSG00000136451|bound_else_gene|NA|bound_elsewhere_windowed (ssRNA)
RNA: GGGAGUUCUACAGUCCGACGAUCACCCCUAAGCUAGAAUGUGGUUGUCAGAACCCUGAAAGUAUUAGUUCUAAAAAAAAAAAGAUAUAUACUAGAAGUAAUUGUUUUAUCAAUUCAUUGUAUAAUAAACAGGAGUGAGACUUCCAACAGAGGAUUGAGCAUCA
B12: chr2:42328916:42329027:+|CDS|ENSG00000143924|unk|total|mutant (ssRNA)
RNA: GGGAGUUCUACAGUCCGACGAUCAGAAGGAUCUGAUGGGACAGAUAUCAAUGCACUGGUGCGAUCCCACAACCGAAAGGUGACCGCUGUUGCCGAUGACUUUUGUAAAGUCCAUCUGUUUCAGUAUCCCUGCUCCAAAGCAAACAACAGAGGAUUGAGCAUCA
B13: chr6:52279506:52279615:-|CDS|ENSG00000112118|unk|total|mutant (ssRNA)
RNA: GGGAGUUCUACAGUCCGACGAUCUGAGUGUGGCAUUUUUAAGACAGGACGGAGAUCACUCUGUCCCUCUGUGUGCCUUUUUCCCGGAUGAGGAGAACAAUCCCCUUGAGACAGAAUAUGGCCUUUCUGUCUACAAGGAUCACCCAACAGAGGAUUGAGCAUCA
B14: chr1:17067933:17068034:-|3pUTR|ENSG00000117115|msi1|FALSE|unique (ssRNA)
RNA: GGGAGUUCUACAGUCCGACGAUCACAUAAGGACCCUGGCCUACCCUCCAGCCCAACAGCCAGUUCUGGGUCAGCUGCCAACUUAGGGGUGGUUUGAUUAUCCCAUUGAAAUUCACCAGUGCCUUUGCCAAAGACCCUCUCAUUCAACAGAGGAUUGAGCAUCA
B15: chr12:104760787:104760888:+|3pUTR|ENSG00000171310|unk|FALSE|unique (ssRNA)
RNA: GGGAGUUCUACAGUCCGACGAUCUUCUUUUCUAAUGGCAUUGAAACUUUAAAAAAAAUGGAUUCAACUGUUUUUGCAGAAUGUAGAAAGUAUUCUGUGUCCUUGGUUAAAGAAAUCCACUUGUGAAGUGUGCCUGGAAAAUGACAACAGAGGAUUGAGCAUCA
B16: chr5:159157431:159157536:-|3pUTR|ENSG00000145860|unk|total|mutant (ssRNA)
RNA: GGGAGUUCUACAGUCCGACGAUCCAAAAAGUGUUUUUCAGACCUCGGUAUUCCUAAUGUGGGAUGUGACUUUAUUUUAUUUUCCGCCGCAAAUUUGGAUGCCGACUGACAGACACCGCUGAAUGUCUUAAUAAAUUUAAAUUUCAACAGAGGAUUGAGCAUCA
B17: chr7:111727939:111728040:-|3pUTR|ENSG00000128512|unk|FALSE|unique (ssRNA)
RNA: GGGAGUUCUACAGUCCGACGAUCAAGUGGUAAAUAGUGAUAAAGACUCCUUUUGUACCUUUUUAUGUUCACUUUUUUUUAUAUAGUUUAAUCUUAAAACCAAUACGAUAUUGUCAAACGAUACAAUGUGUGACAAUGUUGUAUCAACAGAGGAUUGAGCAUCA
B18: chr7:123541454:123541562:-|3pUTR|ENSG00000128609|unk|FALSE|unique (ssRNA)
RNA: GGGAGUUCUACAGUCCGACGAUCUCCAUAGUGUCAUUUUAUUUUAGUCAUUAUUGAAUUAUACCAUUUACUCUGUUUUCUUAUAGUCUUAAUUUUAUUAUAUUUUGUUGUUACUGUAUUAUAUUUGAAAACCUUCAAAUUAGACAACAGAGGAUUGAGCAUCA
B19: chr10:117282838:117282939:-|3pUTR|ENSG00000165650|unk|FALSE|bound_elsewhere (ssRNA)
RNA: GGGAGUUCUACAGUCCGACGAUCCCCCUUGUGUUAUUUUUCUUCCUCUUGGUUUUUGAAUUAGUGUUAAAUAGAAUACUGUCUAGAUUCUUAAAAUAUUUUCAUUUCCAUCAUGGUUAUAACAAAUUUGCUGCAUGCCCAAACCAACAGAGGAUUGAGCAUCA
B20: ENSG00000033178:stop:overlap|stop_codon|ENSG00000033178|stop_codon|NA|stop_codon (ssRNA)
RNA: GGGAGUUCUACAGUCCGACGAUCCUAUUGAAAUUUAUGGCUGUCCGAAUAUUUGUUUGUUAAUACAUAAGUGUUCUGUAUAUUAGUAUUCUCUUAUCCUUCACAUCCAGCUUUGCUACUCUGUGGCAUUAGACAACUUUUUUCCAACAGAGGAUUGAGCAUCA
B21: chr5:159157431:159157536:-|3pUTR|ENSG00000145860|unk|FALSE|bound_elsewhere (ssRNA)
RNA: B16 RNA with C83U, C84A, C86U, C87A, C101U, C102A, C115U, C116A
B22: chr6:11183298:11183399:-|3pUTR|ENSG00000111859|msi1|total|mutant (ssRNA)
RNA: GGGAGUUCUACAGUCCGACGAUCACAUUUCACAUUUUUAAAACCAAAUGUUCAAUCUGUAUUACUCUUUGCCGUCUUGUAUGCCGAGGCUAUUUUUAAAUCAUUAAAUUUUCCGAUCUCUGUUUUCACCGCCACUGGGUUUUCCAACAGAGGAUUGAGCAUCA
B23: chr19:811491:811550:+|3pUTR|ENSG00000011304|msi1_unk|FALSE|overlapping (ssRNA)
RNA: GGGAGUUCUACAGUCCGACGAUCUAGCAAUAUUUCCAGUUGACCAAAUAUUCUAAUCUUUUUUCAUUUAUAUGCAAAAGAAAUAGUUUUAAGUAACUUUUUAUAGCAAGAUGAUACAAUGGUAUGAGUGUAAUCUAAACUUCCCAACAGAGGAUUGAGCAUCA
B24: chr7:111727939:111728040:-|3pUTR|ENSG00000128512|unk|total|mutant (ssRNA)
RNA: B17 RNA with U34C, A35C, U83C, A84C
B25: chr17:80395157:80395266:+|3pUTR|ENSG00000173821|unk|FALSE|bound_elsewhere (ssRNA)
RNA: GGGAGUUCUACAGUCCGACGAUCCUUCAAAGCCUUAACUGUCAAAUCUUGCAUUAUCUUGUUUGUACAGAAAUAUACUGGCCUAGCAGAGGCAAAAAAAAAAAAAAUGAAUUUUAUUUUACUUGUCACACCUGUCUUAAUAAACAACAGAGGAUUGAGCAUCA
B26: chr2:227556236:227556337:+|3pUTR|ENSG00000173744|msi1|FALSE|bound_elsewhere (ssRNA)
RNA: GGGAGUUCUACAGUCCGACGAUCUGUUGAAUGCCUUUUUGCAAUGAUGACUGAGUUGUUAUCAUAGUAUUUUAAAACCUGUAUAGUGUUUUAGACUUGUUAAAACAUUGCUGUCUAGUGUACAUCUAGCUAAAAGUGUGGUUUCAACAGAGGAUUGAGCAUCA
B27: chr7:123541454:123541562:-|3pUTR|ENSG00000128609|unk|total|mutant (ssRNA)
RNA: B18 RNA with U28C, A29C, U44C, A45C, U83C, A84C, U140C, A141C

This test deals with T1, UNK ZnF1-6 (called full-length) (human, UniProt Q9C0B0 30-357).
T1 sequence: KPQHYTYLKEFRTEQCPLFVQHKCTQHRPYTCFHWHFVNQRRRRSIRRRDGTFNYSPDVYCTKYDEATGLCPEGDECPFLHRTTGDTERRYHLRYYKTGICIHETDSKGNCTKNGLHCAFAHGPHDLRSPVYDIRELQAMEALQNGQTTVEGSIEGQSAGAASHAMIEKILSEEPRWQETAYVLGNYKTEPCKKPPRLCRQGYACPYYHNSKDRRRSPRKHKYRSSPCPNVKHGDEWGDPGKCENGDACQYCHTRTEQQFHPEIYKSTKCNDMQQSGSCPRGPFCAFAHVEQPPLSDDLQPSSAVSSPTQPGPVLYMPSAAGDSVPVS
The experiment in a line: nsRBNS (natural sequence RNA bind-n-seq); RBNS binding buffer (assumed for nsRBNS): 25 mM Tris pH 7.5, 150 mM KCl, 3 mM MgCl2, 0.01% Triton X-100, 500 ug/ml BSA, 20 U/ml SUPERase-In, 4 C; UNK is unkempt and MSI1 is Musashi-1; names of the RNAs are library labels; protein concentration not given here; high values mean tight binding.
In turn, B1 came in with a binding signal of 0.695 enrichment R.

Consider B2, for which the binding signal was 1.88 enrichment R.

B3 registered a binding signal of 5.33 enrichment R.

B4 came in with a binding signal of 0.785 enrichment R.

As to B5, the binding signal was found to be 0.372 enrichment R.

Take B6: the binding signal came to 0.765 enrichment R.

B7 returned a binding signal of 1.72 enrichment R.

For B8, the binding signal came out at 8.52 enrichment R.

The molecule B9 gave a binding signal of 9.28 enrichment R.

With B10, the binding signal is 14.2 enrichment R.

In the case of B11, the binding signal was 2.41 enrichment R.

With B12, the binding signal was 0.381 enrichment R.

The molecule B13 gave a binding signal of 0.393 enrichment R.

Turning to B14, the binding signal amounted to 0.896 enrichment R.

As to B15, the binding signal came to 0.431 enrichment R.

On to B16, for which the binding signal was found to be 0.813 enrichment R.

B17: the binding signal came to 21.5 enrichment R.

Molecule B18 yielded a binding signal of 150 enrichment R.

In turn, B19 showed a binding signal of 3.48 enrichment R.

B20 returned a binding signal of 0.919 enrichment R.

Turning to B21, the binding signal is 11.8 enrichment R.

For the molecule B22, the binding signal was determined as 1.08 enrichment R.

With B23, the binding signal is 0.832 enrichment R.

B24 showed a binding signal of 2.33 enrichment R.

As for B25, the binding signal is 0.564 enrichment R.

With B26, the binding signal was 0.596 enrichment R.

B27 yielded a binding signal of 17 enrichment R.
